Most compounds without a hit are left out; they make up all but 6.9% or so of the library.
JMJD2A Tudor: inhibitors of human JMJD2A Tudor domain; O75164; AlphaScreen JMJD2A-Tudor / H3K4me3 peptide binding; Potency, µM (titrated, usually from 114 µM), without a hit: at the top dose activity change, negative = inhibition, most hits filed as inhibitors; actives 4.4% (n = 390,000); AID 504339; note: % is set by controls: 0 for no effect and ±100 for the full control effect; nearly all actives have a fitted effect of over 50% in size
PLK1 PBD block: blocks phosphopeptide binding to human PLK1 polo-box domain; P53350; actives 2.8% (n = 360,000); Potency, µM, without a hit: max response, negative = inhibition, hits mostly inhibitors; Plk1 PBD binding of FITC phosphopeptide, fluorescence polarization; note: series mostly up to about 57 µM; % is set by controls: 0 for no effect and ±100 for the full control effect; nearly all actives have a fitted effect of over 65% in size
L3MBTL1 block: inhibitors of human L3MBTL1; Q9Y468; AlphaScreen L3MBTL1–H3K9me1 peptide binding; Potency, µM (doses to about 57.1 µM), for the others: at the highest dose activity, negative = inhibition, usual class: inhibitors; actives 0.66% (n = 230,000); AID 485360; note: % is set by controls: 0 for no effect and ±100 for the full control effect; nearly all actives have a fitted effect of over 60% in size
Target sequence (Q9Y468 whole entry, looked up): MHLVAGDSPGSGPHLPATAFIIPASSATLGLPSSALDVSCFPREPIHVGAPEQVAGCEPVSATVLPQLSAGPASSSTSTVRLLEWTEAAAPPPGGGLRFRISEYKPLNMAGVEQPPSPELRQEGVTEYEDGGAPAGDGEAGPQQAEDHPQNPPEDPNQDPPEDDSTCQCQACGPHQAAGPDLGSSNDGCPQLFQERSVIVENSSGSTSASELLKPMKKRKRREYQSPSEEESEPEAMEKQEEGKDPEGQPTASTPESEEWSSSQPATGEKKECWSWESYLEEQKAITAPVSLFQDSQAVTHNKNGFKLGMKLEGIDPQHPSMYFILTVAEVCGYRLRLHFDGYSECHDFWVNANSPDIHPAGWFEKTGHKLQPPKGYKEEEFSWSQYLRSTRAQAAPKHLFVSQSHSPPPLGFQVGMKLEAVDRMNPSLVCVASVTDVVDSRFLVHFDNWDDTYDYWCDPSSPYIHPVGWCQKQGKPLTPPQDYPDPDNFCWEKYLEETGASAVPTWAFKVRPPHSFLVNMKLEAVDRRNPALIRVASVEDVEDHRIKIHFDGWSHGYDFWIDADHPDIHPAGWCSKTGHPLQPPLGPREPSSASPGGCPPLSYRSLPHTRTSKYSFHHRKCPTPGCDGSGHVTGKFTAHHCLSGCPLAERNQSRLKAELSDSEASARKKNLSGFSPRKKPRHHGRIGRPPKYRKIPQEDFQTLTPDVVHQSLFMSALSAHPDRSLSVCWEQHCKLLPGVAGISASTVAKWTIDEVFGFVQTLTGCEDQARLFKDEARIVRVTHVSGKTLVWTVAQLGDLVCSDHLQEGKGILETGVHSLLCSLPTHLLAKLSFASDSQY
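AlphaScreen assay: L3MBTL1 (50 nM final) was preincubated 30 min at room temperature with biotinylated H3(1-15)K9me1 peptide (75 nM final), then 30 min with library compounds; streptavidin donor and nickel chelate acceptor beads (10 ug/mL final) added, 30 min dark.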
HP1b chromo inh: inhibitors of HP1-beta chromodomain binding to methylated histone tails. Potency, µM (highest dose often 114 µM), without a hit: top-dose activity change, negative = inhibition, actives largely listed as inhibitors. P83916. actives 0.56% (n = 390,000). AlphaScreen HP1-beta / biotin-H3K9me3 peptide binding; note: nearly all actives have a fitted effect of over 70% in size
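HP1-beta protein (50 nM final) preincubated 30 min at room temperature with biotinylated H3(1-18)K9me3 peptide (50 nM) in PBS pH 7.4, 0.01% Tween-20, then compound added for 30 min. AlphaScreen streptavidin donor/nickel chelate acceptor beads (10 ug/mL final), 30 min dark, luminescence read.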
BAZ2B block: blocks human BAZ2B; Q9UIF8; actives 4.4% (n = 360,000); AlphaScreen BAZ2B-H3K14Ac peptide displacement; Potency, µM (doses to about 114 µM), inactives show top-dose activity change, negative = inhibition, most hits filed as inhibitors; note: % is set by controls: 0 for no effect and ±100 for the full control effect; nearly all actives have a fitted effect of over 60% in size
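AlphaScreen displacement: compounds (up to 110uM) incubated 30 min at room temperature with a preformed 50 nM BAZ2B/50 nM biotinylated H3K14Ac peptide complex in PBS pH 7.4 with Tween-20. Donor and acceptor beads at 10 ug/mL final added, 20 min light-protected before reading.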
VDR inh: vitamin D3 receptor (human) inhibition; P11473; VDR-SRC2-3 peptide fluorescence polarization, 2 h; Potency, µM, for inactives: max response, negative = inhibition, hits mostly inhibitors; actives 0.93% (n = 400,000); AID 504847; note: % is set by controls: 0 for no effect and ±100 for the full control effect
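Measured by FP: displacement of SRC2-3 coactivator peptide from VDR by library compounds, following a two-hour ambient incubation.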
Starred values were filed as active, the others as inactive; ? = inconclusive; . = no result given; [ ] = dose if it differs, or a comment. Calls come from the whole dose curve; as a rule, active = well fitted curve in the direction sought with a large enough effect; inconclusive = small, poorly fitted or top-dose-only effect, or another doubt; inactive = no such curve, though single readings can be large; an effect the other way counts as inactive or inconclusive. Potency is the fitted concentration of half-maximal effect.

SMILES | JMJD2A Tudor | PLK1 PBD block | L3MBTL1 block | HP1b chromo inh | BAZ2B block | VDR inh
O=[N+]([O-])c1cccc(-c2nc(NCc3ccccc3)c3ccccc3n2)c1 | -17.4% | -9.8% | -7.6% | 5.1% | ? | -11.9%
CCn1c(SCC(=O)Nc2cc(OC)ccc2OC)nc2c(c1=O)SCC2 | ? | -5.5% | . | -18.8% | 79.4µM* | -2.3%
O=C(Nc1cccc(-c2nn3c(=O)cc(N4CCNCC4)nc3s2)c1)c1ccncc1 | -27.2% | . | . | . | . | .
O=C(c1cccs1)N(Cc1ccco1)Cc1cc2ccccc2[nH]c1=O | ? | 26.7µM* | 3.6% | -18.2% | -36.4% | -23.7%
CC(CN1CCN(Cc2ccccc2)CC1)c1ccccc1 (centres undefined) | 89.1µM* | -14.5% | -3.4%[2.29 µM] | -8.1% | -7.5% | -2.0%
c1ccc(NCCCNc2ccccc2)cc1 | ? | -7.5% | -6.1%[11.4 µM] | -32.3% | 50.1µM* | -1.8%
O=C(Oc1c(CN2CCOCC2)cc(Cl)c2cccnc12)c1ccc(F)cc1 | 22.4µM* | 0.5% | ? | -2.1% | 20µM* | -9.3%
COc1ccc(Cl)cc1NC(=S)N(Cc1ccccc1C)CC1CCC(C(=O)O)CC1 (centres undefined) | -14.2% | 29.9µM* | . | 8.4% | 5.8% | 5.5%
COc1cc2c(=O)c(S(=O)(=O)c3ccccc3)cn(CC(=O)Nc3ccccc3C)c2cc1OC | -14.9% | . | . | 23.4% | -6.5% | -3.7%
COc1ccc(/C=N/N=C2/NC(=O)C(CC(=O)O)S2)cc1OS(=O)(=O)c1ccccc1 (centres undefined) | -4.9% | -8.0% | -4.7% | 34.0% | -28.8% | 13.6%
CN(C)S(=O)(=O)c1cc(NC(=O)COC(=O)c2ccc3c(c2)OCO3)ccc1Cl | -28.7% | 3.2% | 0.6% | 21.7% | -3.3% | -15.5%
Cc1ccccc1C(=O)/C=C1/c2ccccc2CC(C)(C)N1C | -26.3% | -0.6% | -3.9% | 25.7% | 50.1µM* | -9.5%
CCOC(=O)N1CCc2c(sc(NCc3ccc(OC)c(OC)c3OC)c2C(=O)Nc2ccc(OC)cc2OC)C1 | ? | . | . | ? | ? | -9.1%
Cc1ccc2c(c1)C(=O)C(=O)N2CCCOc1ccccc1C | 39.8µM* | ? | 6.2% | ? | -17.4% | 39.8µM*
CCOc1ccccc1NC(=O)Cn1c(=O)n(Cc2ccc(OC)cc2)c(=O)c2oc3ccccc3c21 | -6.6% | . | . | 20.2% | -10.6% | 4.2%
COc1ccc2nc(NC(=O)Cc3cccs3)sc2c1 | -6.4% | -6.6% | . | 13.6% | -25.9% | 2.3%
Oc1ccc(N=Nc2ccccc2C(F)(F)F)c2cccnc12 | 10µM* | 1.4% | . | 1.8% | 5.62µM* | 1.0%
CN(CCOc1ccc(Br)cc1)CC(O)COc1ccc(C#N)cc1 (centres undefined) | -9.8% | 1.6% | . | 52.6% | 1.7% | 7.2%
COCCCCCCCCCCCC(=O)O | . | . | . | . | . | -15.3%
FC(F)(F)c1ccccc1NC(=S)N1CCCCCC1 | -11.0% | -8.9% | . | 51.0% | -1.1% | 10.1%
c1ccc2cc(C3OCC4(CCCC4)CO3)ccc2c1 | . | -15.8% | . | . | . | .
CCCOCc1cc(CN2CCN(c3ccccc3OC)CC2)c(O)c2ncccc12 | 20µM* | . | . | -14.1% | 4.47µM* | 3.1%
Cc1cc(C)c(NC(=O)CSc2nc3ccccc3nc2N2CCCCC2)c(C)c1 | -7.9% | . | . | 22.8% | -5.1% | 2.9%
COc1cc(-c2nc(=S)[nH][nH]2)cc(OC)c1OC | 3.55µM* | -15.8% | 10.2% | ? | 50.1µM* | 50.1µM*
CCn1ccnc1CN(C)Cc1cn(-c2cc(C)ccc2C)nc1-c1ccccc1 | ? | -10.0% | -21.5% | -19.1% | ? | -15.2%
COc1cccc(CNC(=O)Cn2c(=O)c3cccn3c3ccccc32)c1 | -9.8% | -1.7% | . | 23.6% | -14.6% | 3.6%
CCCCN(CCCC)S(=O)(=O)c1ccc(SCC(=O)OCC)c([N+](=O)[O-])c1 | ? | ? | . | 79.4µM* | -31.2% | -8.2%

High-throughput results (PubChem BioAssay)
